Bioassay records (PubChem)
In the library only some 1.5% were active in any assay of this set; here they are far more common.
Eya2 phos inh – blocks the phosphatase activity of human Eya2. O00167. recombinant Eya2, OMFP fluorescence dephosphorylation (OMFP is methylfluorescein phosphate). Potency, µM (top dose mostly 76.9 µM), for inactives: at the highest dose activity, negative = inhibition, actives largely listed as inhibitors. actives 0.006% (n = 330,000); further: potency means the concentration at half of the fitted maximal effect
Target sequence (O00167 whole entry, looked up): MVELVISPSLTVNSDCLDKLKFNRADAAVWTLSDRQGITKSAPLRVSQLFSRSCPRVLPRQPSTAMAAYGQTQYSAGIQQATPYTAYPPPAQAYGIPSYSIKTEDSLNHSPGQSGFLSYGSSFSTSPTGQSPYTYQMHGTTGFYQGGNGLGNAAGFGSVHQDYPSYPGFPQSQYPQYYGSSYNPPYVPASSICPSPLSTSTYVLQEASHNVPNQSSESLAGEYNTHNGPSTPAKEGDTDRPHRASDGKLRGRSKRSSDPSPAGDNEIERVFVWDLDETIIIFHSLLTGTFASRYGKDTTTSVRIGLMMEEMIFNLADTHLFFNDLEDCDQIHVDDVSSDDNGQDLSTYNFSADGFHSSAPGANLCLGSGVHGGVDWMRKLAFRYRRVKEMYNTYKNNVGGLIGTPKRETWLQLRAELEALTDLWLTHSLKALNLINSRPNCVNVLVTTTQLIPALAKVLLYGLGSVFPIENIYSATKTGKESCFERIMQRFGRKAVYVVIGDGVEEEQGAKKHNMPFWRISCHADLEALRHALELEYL
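Eya2 (0.2 uM) preincubated 10 min at ambient with compound, then OMFP substrate added at 50 uM; 10 min reaction in 50 mM HEPES pH 7.5, 50 mM NaCl, 5 uM MgCl2, 0.05% BSA, 1 mM DTT. Fluorescence read at Ex 485/Em 525 nm.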
TrxR1 substrate – rat thioredoxin reductase 1 substrate activity; O89049; purified TrxR1 substrate turnover, NADPH consumption readout; Potency, µM (series often up to 114 µM), without a hit: top-dose activity change, negative = substrate turnover; actives 0.01% (n = 390,000); further: potency means the concentration at half of the fitted maximal effect; nearly all actives have a fitted effect of over 50% in size
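Rat TrxR1, dispensed at 90 nM, was prereduced with 400 uM NADPH (final) for 5 min at ~22 deg C, then incubated with compound 15 min before 400 uM selenite. A first-read NADPH fluorescence drop versus no-compound background flagged substrates.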
IDH1 R132H inh – human IDH1 R132H inhibition. O75874. IDH1-R132H enzyme, NADPH consumption, diaphorase/resazurin fluorescence. Potency, µM (doses to about 76.6 µM), without a hit: at the top dose activity change, negative = inhibition, most hits filed as inhibitors. actives 0.093% (n = 390,000); further: potency means the concentration at half of the fitted maximal effect; nearly all actives have a fitted effect of over 65% in size
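IDH1-R132H (0.5 ug/mL dispensed) in pH 7.5 Tris buffer was preincubated 30 min with compound, then given a substrate mix of 0.016 mM NADPH and 2 mM alpha-KG for 80 min at room temperature; remaining NADPH was read by diaphorase/resazurin fluorescence.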
FBPA coupling cs – inhibits coupling enzyme system, counter-screen for aldolase hits | AID 2472 | activity change, negative = inhibition, % at 58.2 µM, hits read low | actives 0.67% (n = 290,000) | coupling enzyme system counterscreen, AmpLite Red fluorescence; in the data active means activity change below about -30%
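Activity here indicates interference with the coupling reaction, not aldolase inhibition. Compounds at 57.5 uM final met coupling enzymes for 10 min at RT; substrate and AmpLite Red detection followed, with a 525/598 nm fluorescence read after 20 min.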
rTrxR1 inhibitor – blocks rat thioredoxin reductase 1; recombinant rTrxR1, NADPH fluorescence consumption, selenite substrate; Potency, µM (highest dose often 114 µM), inactives show at the highest dose activity change, negative = inhibition, hits mostly inhibitors; actives 1% (n = 390,000); further: potency means the concentration at half of the fitted maximal effect; nearly all actives have a fitted effect of over 65% in size
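Rat TrxR1 (90 nM in the dispensed reagent) was pre-reduced with 400 uM NADPH for 5 min at room temperature, then incubated with compound for 15 min. After 400 uM selenite was added, NADPH fluorescence (Ex 340/Em 450 nm) was followed for 8 min.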
Active calls of the source: *; ? = inconclusive; . = no result shown; ! = repeats disagree; [ ] = another dose, or the depositor's remark. Unless noted, the call rests on the fitted dose curve; in most records, active means well fitted curve in the direction sought with a large enough effect; inconclusive means small, poorly fitted or top-dose-only effect, or another doubt; inactive means no such curve, though single readings can be large; an effect the other way counts as inactive or inconclusive. On the % scale 0 is the no-effect control and ±100 the full control effect.

SMILES | Eya2 phos inh | TrxR1 substrate | IDH1 R132H inh | FBPA coupling cs | rTrxR1 inhibitor
c1ccc2c(N=NN3CCCCC3)ccnc2c1 | . | -5% | . | . | 6%
CC(C)CNc1nc(C#N)nc(Nc2ccccc2)n1 | . | . | . | 1 | .
Cc1ccc(/C([O-])=C(/C(=S)Nc2ccc(SC(F)F)cc2)[n+]2ccccc2)cc1[N+](=O)[O-] | 0% | 2% | -1% | -31* | 31%
C=C1C=C(C)n2ncc(C(=O)Nc3ccccc3C(=O)OC)c2N1 | . | 0% | . | . | 0%
CC1CCCC(NC(=O)CSC2CCCCC2)C1C (centres undefined) | -10% | 6%[57.1 µM] | 4% | 1 | 6%[57.1 µM]
O=C(CC1Sc2ncnn2C1=O)Nc1ccccc1 (centres undefined) | -21% | 7% | 5% | 2 | 4.5µM*
CCOc1ccc(-c2cc(OC(=O)c3ccc(OC)cc3)c3c(C)oc(C)c3c(=O)c2)cc1 | . | -1% | 1% | . | -23%
O=C(NCc1ccco1)/C(=C/c1ccco1)NC(=O)c1ccc(Br)o1 | -33% | -7% | 2% | -6 | 50µM*
COc1ccc(C(=O)c2no[n+]([O-])c2C(=O)c2ccc(OC)cc2)cc1 | -3% | -6% | -2% | -1 | 0.63µM*
COC(=O)C1(C(=O)OC)Cc2conc2[C@H]1c1ccccc1 | . | . | . | 1 | .
O=C1NC(=O)/C(=C/c2ccc(N3CCOCC3)o2)N1 | 0% | 5%[57.1 µM] | 4% | -30 | ?
O=C(Nc1cccc2cccnc12)C(Cl)(Cl)Cl | . | 0% | . | . | 28µM*
CCOc1cc(N2CCOCC2)c(OCC)cc1NC(C)C(=O)N1CCN(CC)CC1 (centres undefined) | -1% | 3%[57.1 µM] | 15% | -43* | 5%[57.1 µM]
CC1(C)CCN2CCC(C)(C)c3c(O)ccc1c32 | 45% | -7% | 8% | -30* | ?
CCOc1cc(-c2ccc(OC(=O)c3ccc(OC)cc3)c(OC)c2)cc(=O)c2c(C)oc(C)c12 | . | -3% | 15% | . | 35µM*
CC(C)OC(=O)c1cn(Cc2c(F)cccc2F)c2sc(-c3ccc(NC(=O)C(C)C)cc3)c(CN(C)Cc3ccccc3)c2c1=O | . | . | . | -1 | .
CCC1CCCCN1S(=O)(=O)c1ccc(NC(=O)c2nc(S(C)(=O)=O)ncc2Cl)cc1 (centres undefined) | 3% | -2% | -1% | 0 | 7.1µM*
CC(C)Cn1c([N+](=O)[O-])nc2c1c(=O)[nH]c(=O)n2C | 4% | 2%[57.1 µM] | 18% | -31* | -53%
Fc1ccc(-[n+]2nc(Nc3ccccc3)sc2-c2c3ccccc3cc3ccccc23)cc1 | -12% | -13% | 9%[38.3 µM] | -31* | -22%
O=C(NC1CCCCC1)[C@@H]1CC=C[C@@H]2CCN(Cc3ccc(Cl)c(Cl)c3)C(=O)[C@@H]21 | . | -6% | . | . | 11%
COCCCNc1oc(COc2ccc(Cl)cc2Cl)nc1C#N | -8% | -9% | 4% | -7 | 25µM*
C#CCOCCOCCOCCNc1nc(N2CCN(C(=O)[C@H](CCCCN)n3cc([C@@H](N)C(C)CC)nn3)CC2)nc(N2CCN(C(=O)[C@H](Cc3cc4ccccc4[nH]3)n3cc([C@@H](N)CC(C)C)nn3)CC2)n1 (some centres undefined) | 23% | 1% | -1% | 1 | 25µM*
COc1ccc(C(=O)CCN2CCCCCC2)cc1 | -8% | 7% | 2% | 1 | 0.79µM*
CC(=O)OC1=C(C#N)Cn2ccc3cccc1c32 | -12% | . | . | -41* | .
CNc1ccc(Br)cc(C(=O)/C=C/c2cc(OC)ccc2OC)c1=O | -21% | 6% | 9% | 0 | 35µM*
SMILES | Eya2 phos inh | TrxR1 substrate | IDH1 R132H inh | FBPA coupling cs | rTrxR1 inhibitor
Cc1cc2n(n1)SC(Nc1ccc(F)c(Cl)c1)N2 (centres undefined) | -3% | 3%[57.1 µM] | 3% | 3 | 14µM*
CCOC(=O)c1cc2n(c1/N=C/N(C)C)-c1ccccc1C2=O | 19% | -7% | -14% | -35* | -17%
COC(=O)[C@H]1O[C@@H](c2cc(OC)c(C)c(OC)c2OCc2ccccc2)[C@H](C)[C@H]2O[C@@]12C | . | . | . | 1 | .
CC1(C)CC(=O)C=C(OC(=O)c2ccc(Cl)cc2)C1 | 0% | 8%[57.1 µM] | -1% | 0 | 4.5µM*
CC(C)=CCC[C@](C)(O)C1CC[C@]2(C)[C@@H]1CC[C@@H]1[C@@]3(C)CCC(=O)C(C)(C)[C@@H]3CC[C@]12C (some centres undefined) | . | . | . | 2 | .
COc1ccc(OC)c(/C=N/NC(=O)c2cc(-c3ccc(C)o3)nc3ccccc23)c1 | -4% | 22% | 5% | -7 | 79µM*
Cn1cnc([N+](=O)[O-])c1Oc1cccc(O)c1 | -5% | -11% | -3% | 2 | 25µM*
CN(C)CCCNC(=O)c1cc(C(=O)C2CCCCC2)c[nH]1 | 11% | 6%[57.1 µM] | 14% | 2 | 17%
Cn1ncc(Cl)c1C(=O)N/N=C/c1cccc(OC2CSC2)c1 | 0% | -1%[57.1 µM] | 31% | -40* | -17%[57.1 µM]
CC(=O)OCCCNc1cc(Sc2ccc(Cl)cc2)c2nonc2c1[N+](=O)[O-] | 6% | -14% | 4% | -49* | 3.2µM*
O=C1c2ccccc2NC(c2ccccc2OCc2ccccc2)N1Cc1ccco1 (centres undefined) | . | 26% | . | . | 11%
NS(=O)(=O)c1ccc(NC2=CC(c3ccc([N+](=O)[O-])cc3)N(c3ccc(S(N)(=O)=O)cc3)C2=O)cc1 (centres undefined) | ? | -7% | -1% | -1 | 50µM*
N#CC1=C(N)N(c2ccc(Br)cc2)C2=C(C(=O)CCC2)C1c1cccnc1 (centres undefined) | -19% | 7%[57.1 µM] | 2% | -44* | -20%[57.1 µM]
Cc1cc(C)c2c(C)ccnc2c1 | . | 51% | . | . | 20%
CCC(=O)OCCNc1cc(Sc2nccn2C)c2nonc2c1[N+](=O)[O-] | 8% | -7% | 5% | -1 | 0.28µM*
Cc1nc([N+](=O)[O-])c(Br)n1CC(=O)c1cccc([N+](=O)[O-])c1 | -5% | -3%[57.1 µM] | 1% | 6 | 7.1µM*
CC[N+](C)(C)c1ccc(/C=C/c2ccncc2)cc1 | . | -30% | . | . | -29%
O=C(NCCCCN1CCOCC1)c1cc2ccccc2o1 | . | . | . | -3 | .
Cc1ccc(S(=O)(=O)CCC(=O)N(CCCN2CCOCC2)c2nc3ccccc3s2)cc1 | 14% | -2% | 1% | . | 28µM*
O=C(/C=C/c1cccc([N+](=O)[O-])c1)c1ccco1 | 2% | -4% | -8% | 0 | 18µM*
CCCCn1nnc(NC(=S)NC(=O)c2ccc(OCC)c([N+](=O)[O-])c2)n1 | 5% | 4% | 3% | . | 79µM*
